Here are results for 5 compounds from PubChem BioAssay.

Assay [1] is described as follows: compound effects on lung adenocarcinoma cell viability – A549, calcein-AM fluorescence, 48 h, basal, profiling panel (AID 1162). Also: test concentration not given here. To be noted: higher = more signal.
Assay [2] can be described thus: compound effects on differentiated 3T3-L1 adipocyte viability – cell-based, 3T3-L1 adipocytes, calcein-AM fluorescence, 48 h, basal, profiling panel (AID 1163). Also: test concentration not given here. To be noted: 3T3-L1 adipocytes viability, higher = more signal.
The nature of assay [3]: compound effects on hepatocellular carcinoma cell viability – HepG2, calcein-AM fluorescence, 48 h, basal, profiling panel (AID 1164). Also: test concentration not given here. To be noted: higher = more signal.
Assay [4] in a line: compound effects on multiple myeloma cell viability – MM1S, calcein-AM fluorescence, 48 h, basal, profiling panel (AID 1165). Also: test concentration not given here. The conditions noted are these: higher = more signal.
Assay [5] is described as follows: calcein-AM signal in unstimulated myeloma cells – cell-based, calcein-AM fluorescence, 48 h, PK04 Diversity Set, profiling panel (AID 1166).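 Also: cells grown under basal conditions without added stimulus; test concentration not given here.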 To be noted: RPMI8226 myeloma viability, higher = more signal.
Assay [6] is described as follows: JC-1 mitochondrial signal, unstimulated HepG2 cells – cell-based, JC-1 fluorescence, 24 h, 100 nL compound, profiling panel (AID 1167). Also: test concentration not given here. To be noted: HepG2 mitochondrial potential, higher = more signal.
Assay [7] is described as follows: JC-1 mitochondrial signal, unstimulated adipocytes – cell-based, JC-1 fluorescence, 3T3-L1 adipocytes, 24 h, 100 nL compound, profiling panel (AID 1168). Also: test concentration not given here. To be noted: JC-1 mitochondrial fluorescence, higher = more signal, called active from +8 up or from −8 down.
The nature of assay [8]: JC-1 mitochondrial signal, unstimulated myeloma cells – cell-based, JC-1 fluorescence, RPMI8226, 24 h, 100 nL compound, profiling panel (AID 1169). Also: test concentration not given here. The conditions noted are these: JC-1 mitochondrial potential fluorescence, higher = more signal.
Assay [9] is described as follows: JC-1 mitochondrial signal, unstimulated MM1S myeloma – cell-based, JC-1 fluorescence, 24 h, 100 nL compound, profiling panel (AID 1170). Also: test concentration not given here. The conditions noted are these: MM1S mitochondrial potential, higher = more signal.
Assay [10] in a line: resazurin metabolic signal in A549 cells – cell-based, resazurin fluorescence, 24 h, PK04 Diversity Set, profiling panel (AID 1171). Also: test concentration not given here. The conditions noted are these: A549 viability, higher = more signal, called active from +8 up or from −8 down.
The nature of assay [11]: resazurin metabolic signal in HepG2 cells – cell-based, resazurin fluorescence, 24 h, PK04 Diversity Set, profiling panel (AID 1172). Also: test concentration not given here. To be noted: HepG2 viability, higher = more signal. (In general: Alamar Blue is a resazurin reagent that responds to reducing activity.)
Assay [12] can be described thus: budding yeast growth changes without added modifier – OD600, strain BY4716, 24 h, basal condition, primary screen (AID 1173). The conditions noted are these: S. cerevisiae BY4716 growth, OD600, 24 h; higher = more signal, called active from +8 up or from −8 down.
Assay [13] can be described thus: viability profiling in MM1S myeloma cells – cell-based, resazurin fluorescence, basal, 24 h, PK04 Diversity Set, profiling panel (AID 1174). Also: test concentration not given here. The conditions noted are these: higher = more signal, called active from +8 up or from −8 down.
Assay [14] deals with Dihydroorotate dehydrogenase (quinone), mitochondrial (Plasmodium falciparum (isolate 3D7)) (UniProt Q08210). As to the kind of experiment: inhibition of P. falciparum DHODH – biochemical, C-terminal His tag, absorbance 600 nm, primary screen (AID 1175).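 Also: recombinant parasite enzyme with a five histidine tag at its C terminus; test concentration not given here.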 The conditions noted are these: PfDHODH enzyme, DCIP absorbance 600 nm; higher = more signal, called active from +8 up or from −8 down.

Assay [15] in a line: inhibition of PAO1 biofilm formation – strain PAO1, LB-PBS medium, absorbance 600 nm, primary screen (AID 1176). Also: test concentration not given here. To be noted: P. aeruginosa PAO1 growth/biofilm, A600, 12 h; higher = more signal.
The nature of assay [16]: growth modulation of vineyard yeast isolate – strain RM11-1a, OD600, basal, 24 h, primary screen (AID 1177).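 Also: cultures grown under basal conditions with no added stressor; test concentration not given here.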 The conditions noted are these: S. cerevisiae RM11-1a growth, OD600, 24 h; higher = more signal, called active from +8 up or from −8 down.
Assay [17] is described as follows: growth of efflux-deficient E. coli DRC39 – strain DRC39, OD650, 24 h, E. coli filamentation inducers, primary screen (AID 1178).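 Also: growth measured as culture turbidity by optical density at 650 nm; test concentration not given here.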 To be noted: E. coli DRC39 acrAB, higher = more signal, called active from +8 up or from −8 down.
Assay [18] can be described thus: growth of efflux-deficient E. coli DRC39 – strain DRC39, OD650, 48 h, E. coli filamentation inducers, primary screen (AID 1179).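 Also: screen aims at cell division blockers that make cells filament.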 The conditions noted are these: E. coli DRC39 delta-acrAB growth, higher = more signal, called active from +8 up or from −8 down.
Assay [19] in a line: viability profiling in RPMI8226 myeloma cells – cell-based, resazurin fluorescence, basal, 24 h, PK04 Diversity Set, profiling panel (AID 1180).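 Also: RPMI8826 multiple myeloma cell line at 5000 cells per well; test concentration not given here.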 To be noted: higher = more signal.
Assay [20] deals with E3 ubiquitin-protein ligase XIAP (Homo sapiens) (UniProt P98170). In words: small molecules binding XIAP protein – biophysical, small-molecule microarray, fluorescence 635 nm, primary screen (AID 1181).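 Also: score merges 667 nm emission and signal to noise over triplicate slides.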 To be noted: higher = more signal.

SMILES strings stand for the structures. The source made the active and inactive calls. Unless noted, no rule for the calls is given here.

Sequence of E3 ubiquitin-protein ligase XIAP (Homo sapiens) (P98170 whole entry, looked up): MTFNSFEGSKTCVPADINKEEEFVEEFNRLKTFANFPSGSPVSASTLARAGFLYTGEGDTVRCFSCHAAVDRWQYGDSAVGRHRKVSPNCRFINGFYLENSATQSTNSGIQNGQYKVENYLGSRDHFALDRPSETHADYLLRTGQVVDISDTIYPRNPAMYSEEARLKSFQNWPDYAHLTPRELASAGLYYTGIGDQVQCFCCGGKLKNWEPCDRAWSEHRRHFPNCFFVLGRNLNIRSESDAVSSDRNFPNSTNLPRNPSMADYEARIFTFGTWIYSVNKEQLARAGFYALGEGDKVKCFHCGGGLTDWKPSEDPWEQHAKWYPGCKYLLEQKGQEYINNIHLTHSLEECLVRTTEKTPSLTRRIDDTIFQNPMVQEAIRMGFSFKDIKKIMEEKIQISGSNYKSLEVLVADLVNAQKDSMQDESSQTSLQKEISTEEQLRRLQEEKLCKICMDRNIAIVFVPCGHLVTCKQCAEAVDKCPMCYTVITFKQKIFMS
Sequence of Dihydroorotate dehydrogenase (quinone), mitochondrial (Plasmodium falciparum (isolate 3D7)) (Q08210 whole entry, looked up): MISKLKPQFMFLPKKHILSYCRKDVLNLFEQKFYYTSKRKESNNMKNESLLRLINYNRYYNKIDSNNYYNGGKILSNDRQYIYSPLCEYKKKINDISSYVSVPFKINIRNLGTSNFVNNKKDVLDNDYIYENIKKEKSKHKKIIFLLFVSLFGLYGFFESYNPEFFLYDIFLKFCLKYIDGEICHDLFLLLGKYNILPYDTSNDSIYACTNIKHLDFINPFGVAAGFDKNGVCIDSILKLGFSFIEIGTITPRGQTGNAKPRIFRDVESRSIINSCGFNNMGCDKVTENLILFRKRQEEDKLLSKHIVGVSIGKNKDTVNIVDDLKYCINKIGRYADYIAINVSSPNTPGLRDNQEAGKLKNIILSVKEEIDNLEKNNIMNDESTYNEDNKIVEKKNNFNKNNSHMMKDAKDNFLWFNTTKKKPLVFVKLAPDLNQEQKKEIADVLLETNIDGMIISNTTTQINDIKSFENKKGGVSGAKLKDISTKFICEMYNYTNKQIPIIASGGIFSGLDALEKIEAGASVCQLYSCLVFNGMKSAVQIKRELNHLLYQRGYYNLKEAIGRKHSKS

Consider `C=CCC(OC(C)=O)[C@@H]1[C@@H](N(Cc2ccc(-c3ccccc3)cc2)C(=O)Cc2ccc(OC)cc2)c2cc(OCCCO)ccc2N1C(=O)Cc1ccc(OC)cc1` (stereo not given in full), for which the z-score in assay [1] is 0.0816; in [2] it was 0.9; in [3] it was -0.103; in [4], 0.11; in [5], -0.203; in assay [6], 2.58. Further, the z-score in assay [7] was -0.454 (inactive); in assay [8] it was -0.0751; in [9] it was 0.504; in assay [10], 0.117 (inactive); in assay [11], -0.626; in [12], 0.118 (inactive). For the same compound, the z-score in [13] was -0.622 (inactive); in assay [15], 0.186 (inactive); in assay [16] it was -0.565 (inactive); in assay [17] it was -0.105 (inactive); in assay [18], -0.403 (inactive); in assay [19], -0.357. For the same compound, the composite z-score in [14] is -0.0632 (inactive); in assay [20] it was -0.185.

As for `O=C1C2C=CC(C(O)C3CC=CCC3)N(Nc3ccc([N+](=O)[O-])cc3)C2C(=O)N1c1ccccc1` (stereo not given), the z-score in [1] is -0.562; in assay [2] it was 0.243; in assay [3] it was -1.55; in [4] it was 0.25; in assay [5], -0.738; in assay [6], -1.02. Besides, the z-score is -1.43 (inactive) in assay [7]; -0.374 in assay [8]; 0.000383 in assay [9]; -0.383 (inactive) in assay [10]; -0.681 in assay [11]; -0.541 (inactive) in assay [12]. The z-score is -0.428 (inactive) in [13]; 1.29 (inactive) in [15]; -0.0935 (inactive) in [16]; -0.544 (inactive) in assay [17]; -0.861 (inactive) in [18]; -0.617 in assay [19]. Moreover, the composite z-score in assay [14] is 0.354 (inactive); in assay [20], 0.26.

For `C=CC[C@]12N=C(c3ccc(OCCCO)cc3)O[C@H]1c1ccccc1N(CCC)C2=O`, the z-score in [1] is -1.36; in [2], 0.538; in assay [3], -0.454; in assay [4] it was -2.03; in [5], -3.07; in [6] it was 0.788. Further, the z-score in assay [7] is 1.85 (inactive); in [8], -1.07; in assay [9] it was -0.207; in assay [10], 0.266 (inactive); in assay [11] it was -0.151; in assay [12] it was -1.91 (inactive). The z-score was -1.14 (inactive) in assay [13]; 1.24 (inactive) in assay [15]; 0.208 (inactive) in assay [16]; 0.181 (inactive) in assay [17]; -0.464 (inactive) in [18]; -0.65 in assay [19]. In addition, the composite z-score was -0.536 (inactive) in [14] and 0.0655 in [20].

As for `C=CC[C@H](OC(=O)Nc1ccc(SC)cc1)c1ccc(O)c(F)c1`, the z-score was -1.24 in assay [1]; -0.152 in assay [2]; -1.82 in [3]; -1.59 in [4]; -1.64 in assay [5]; -3.17 in assay [6]. For the same compound, the z-score was 2.25 (inactive) in assay [7]; -0.325 in assay [8]; -0.716 in assay [9]; -1.01 (inactive) in assay [10]; -0.124 in [11]; -15.5 (active) in [12]. The z-score was -0.868 (inactive) in assay [13]; 1.1 (inactive) in assay [15]; -11 (active) in [16]; 0.332 (inactive) in assay [17]; -0.343 (inactive) in [18]; -1.54 in assay [19]. Further, the composite z-score in assay [14] was -1.32 (inactive); in [20], 0.0297.

As for `C=CCNC(=O)[C@@H]1[C@H]2C(=O)O[C@H](c3ccccc3)[C@H](c3ccccc3)N2[C@H](c2ccc(OCCO)cc2)[C@@]12C(=O)Nc1ccc(C#CC3=CCCCC3)cc12`, the z-score in [1] is -1.25; in assay [2], 0.73; in assay [3] it was -1.18; in assay [4], -2.12; in assay [5], -2.66; in assay [6], -1.11. The z-score was -0.194 (inactive) in assay [7]; -1.19 in [8]; -1.24 in assay [9]; -1.49 (inactive) in assay [10]; -0.411 in assay [11]; 0.899 (inactive) in assay [12]. Moreover, the z-score was -2.16 (inactive) in assay [13]; 2.29 (inactive) in assay [15]; 2.01 (inactive) in [16]; -0.972 (inactive) in assay [17]; -0.563 (inactive) in assay [18]; -2.96 in assay [19]. The figures for the composite z-score in [14] and in assay [20] were 0.106 (inactive) and -0.178, respectively.
